# Measurements taken from PubChem BioAssay (NCI).
# About 83,000 compounds went through this panel and 20% of them were active in at least one assay; those are over-represented in the sample as a whole.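 Percent growth is the endpoint: 0 to 100 indicates growth inhibition (40 means 60% inhibition), 0 means no net growth, and negative values indicate cell death.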 Active and inactive are the calls of the source. How the source made its calls: active means growth percent below 10; inactive means the rest.
# Test system: SW-620 colon
# Experiment: NCI-60 one-dose screen, 48 h (100 = growth as untreated, 0 = no growth, -100 = all killed)
# Details: 10 µM unless noted
row,SMILES,growth
1,CC(C)(C)c1nn(-c2ccccc2)c2c1CC1(CN2Cc2ccc3c(c2)OCO3)C(=O)c2ccccc2C1=O,101% (inactive)
2,Nc1nc(-c2ccc(F)cc2)cc(-c2cnn(-c3ccccc3)n2)n1,99.3% (inactive)
3,CC(=O)CC(C)(C)c1ccc(Cl)cc1,100% (inactive)
4,Nc1c(C(=O)Nc2ccccc2Cl)sc2nc3c(cc12)CCCCCC3,34.3% (inactive)
5,O=C(Nc1ccc(Nc2cc(Nc3ccccc3)ncn2)cc1)Nc1cc(C(F)(F)F)ccc1F,120% (inactive)
6,CCOC(=O)C(Cc1cc(I)c(O)c(I)c1)NC(=O)c1ccccc1 (stereo unspecified),94.4% (inactive)
7,CC[C@H](Nc1cc(C)nc(N)n1)c1nc2cccc(NCc3ccc(C(=O)NO)cc3)c2c(=O)n1-c1ccccc1,-10.8% (active)
8,C=C1CCC2C3(C)COC(c4cccc(Cl)c4)OC3CCC2(C)C1/C=C/C1=CCOC1=O (stereo unspecified),78.4% (inactive)
9,COc1cc(-c2c3sc(=O)[nH]c3nc3c2c(=O)[nH]n3C(C)C)cc2c1OCO2,104% (inactive)
10,O=S(=O)(Nc1ccc(F)c(Cl)c1)c1ccc(-c2cnc(C3CC3)o2)cc1,17.3% (inactive)
11,COc1ccc(/C=c2/c(=O)[nH]c3nc4sc(C)c(C)c4c(=O)n23)cc1,107% (inactive)
12,Fc1ccc(Cc2ccc(F)cc2)cc1,99.1% (inactive)
13,CC(C)c1c(C(=O)Nc2ccccc2)c(-c2ccccc2)c(-c2ccc(F)cc2)n1CC[C@@H]1CC=CC(=O)O1,-45.1% (active)
14,COc1ccc2nc3cc(Cl)ccc3c(N3CCN(c4ccnc(N5CCN(C)CC5)n4)CC3)c2c1,-55.1% (active)
15,COc1cc(NCCCCN=C(N)NC(N)=NC(C)C)c2ncccc2c1,62.9% (inactive)
16,CS(=O)CCCCCN=C=S (stereo unspecified),5.5% (active)

row,SMILES,growth
1,O=C(CO[N+](=O)[O-])Nc1ccc(C(=O)/C=C/c2ccc3c(c2)OCO3)cc1,47.8% (inactive)
2,O=C(CCN1CCOCC1)Nc1ccc(Cn2nnc3c2C(=O)c2nnn(Cc4ccc(NC(=O)CCN5CCOCC5)cc4)c2C3=O)cc1,30.7% (inactive)
3,O=C1Nc2ccccc2/C1=C/C(=N/c1nnc(-c2ccc(Cl)cc2)s1)c1ccccc1,-52.6% (active)
4,Cc1ccc(SCN2CCN(c3cccc(Cl)c3)CC2)cc1,107% (inactive)
5,COc1ccccc1N1CCN(CCn2c(=O)c3c(c4ccccc4n3C)n(C)c2=O)CC1,98.9% (inactive)
6,O=C(Cn1cc(CN2C(=O)c3ccccc3S2(=O)=O)nn1)Nc1ccc([N+](=O)[O-])cc1Cl,98.1% (inactive)
7,O=[N+]([O-])c1c(F)cccc1Nc1cccc(F)c1,108% (inactive)
8,CC1(C)CC(=O)C(c2c(-c3ccccc3)[nH]c3[nH]c(=S)[nH]c(=O)c23)=C(O)C1,104% (inactive)
9,O=C([C@@H](COCc1ccccc1)N1C(=O)[C@@H](N2C(=O)OC[C@@H]2c2ccccc2)[C@H]1/C=C/c1ccccc1)N1CCC(CCN2CCCCC2)CC1,98% (inactive)
10,COc1cc(/C=N\NC(=O)CN2CCN(c3cc4c(cc3F)c(=O)c(C(=O)N/N=C/c3ccc(O)c(OC)c3)cn4C3CC3)CC2)ccc1O,57.2% (inactive)
11,ClC1=C2NC=NC2n2c(nnc2-c2ccc(Cl)cc2)N1 (stereo unspecified),115% (inactive)
12,COc1ccc(C(=O)c2sc3nc(-c4ccccc4OC)ccc3c2N)cc1OC,73.6% (inactive)
13,CCN1CCN(Cc2ccc(NC(=O)Nc3nc4ccc(Oc5ccnc(C(=O)NC)c5)cc4s3)cc2C(F)(F)F)CC1,-52.7% (active)
14,C=C1CCC2C3(C)COC(c4ccc(SC)cc4)OC3CCC2(C)C1C/C=C1/C(=O)OCC1O (stereo unspecified),10.6% (inactive)
15,O=c1[nH]c(-c2ccccn2)nc2sc3c(c12)CCCCC3,29.5% (inactive)
